The results in this text go back to ChEMBL document CHEMBL3988442, “University of Dundee, Small-Polar-MMV Screening Library” (2021).

The target of this experiment is AMP-activated protein kinase, AMPK (Homo sapiens) (UniProt P54646+O43741+P54619+Q9UGJ0+Q9Y478+Q13131+Q9UGI9). Nature of the experiment: AMP-dependent Kinase enzyme assay. An in vitro enzyme assay that detects ADP turnover that is directly proportional to AMPK activity. This uses naive AMPK that is activated during the assay with MK-8722. The format is functional. The settings on record: 30 µM. On the set-up: scale not given: direction of the effect not stated beside the values.
`CS(=O)(=O)c1ccccc1N[C@@H]1c2ccccc2C[C@@H]1O`: the Percent Effect was -13.1%.
The result for `COCc1nc(CN2CCN(c3ccc(OC)cc3)C(=O)C2C)no1` (centres undefined) reads 6.42%; that for `CC(C)(C(=O)N[C@@H]1CCC[C@@H](O)[C@@H]1O)c1cccc(F)c1`, 15.9%.
Take `CCN1CCC(NC(=O)N(C)Cc2csc3ccccc23)CC1`: the Percent Effect is -1.48%.
As to `CCN(CC)C(CNC(=O)c1ccc(-n2cncn2)cc1)c1ccsc1` (centres undefined), the Percent Effect was -4.43%.
The result for `CC(C)(C)CN(CCC#N)C(=O)c1cccc(CN2CCCC2)c1` reads 7.06%; that for `c1cnc(Nc2ccc(C3CCCCN3Cc3ccncc3)cn2)nc1` (centres undefined), 11.1%.
With `CN(C)CCN(Cc1ccc(C#N)cc1)C(=O)c1ccn(C)c(=O)c1` the figure was 15.4%; with `Cc1ccc(C(=O)NCc2cc(F)ccc2N2CCCN(C)CC2)o1`, 9.19%; with `Cc1ccccc1N1CCCN(C(=O)CCc2nncn2C)CC1`, -4.54%.
Regarding `CC(C)Cc1cc(CNC(=O)c2ccccc2C2CCNC2)no1` (centres undefined), the Percent Effect amounted to 3.3%.
On to `CC(C)CNC(=O)c1[nH]nc(C2CC2)c1Br`, for which the Percent Effect was -2.23%.
With `COC[C@]1(O)CCN(c2cc(N3CCOCC3)ncn2)CC1(C)C` the figure was -1.8%; with `Cc1c(Br)cccc1NC(=O)N(C)CCO`, -2.37%; with `CN(C)c1cc(N(C)Cc2cc(C(C)(C)C)n[nH]2)ncn1`, -16.4%.
With `O=C(NCCn1ccnc1-c1cc2n(n1)CCNC2)c1ccncc1` the figure was 1.13%.
Regarding `O=C(c1ccnc(-n2cnnc2)c1)N1CCCC2(CCOC2)C1` (centres undefined), the Percent Effect was -4.79%.
The result for `Cc1cc(C(=O)NC(C)Cc2ccc(N(C)C)cc2)n(C)n1` (centres undefined) reads 11.6%; that for `O=C(NCC1CCOC1)c1cc(-c2ccc(Cl)cc2)n[nH]1` (centres undefined), 1%.
